The results in this text go back to PubChem BioAssay AID1241 (SRMLSC, 2008).

The structures appear in SMILES notation. Out of some 1,200 compounds screened, about 840 (70%) were called active. So high a share suggests a set chosen from earlier hits. Only a sample is shown. Results with a measured potency or affinity are listed apart. A number with no mark means an inactive call. The rule behind the calls is not given here.

The nature of the assay: compounds inducing NF-kB luciferase expression – cell-based, SH-SY5Y, dose response (AID 1241). Conditions: SH-SY5Y NF-kB promoter luciferase reporter; series mostly up to 30 µM; fold induction over control: at the top concentration.
`Cc1ccccc1-c1nnc(SCc2ccccc2F)o1`: the “fold induction over control” value was 12.6 (inactive).

`CCCn1c(/C=C/c2ccccc2)nc2ccccc21`: the “fold induction over control” value is 8.61 (inactive).

As to `CCCCCNc1nc(-c2ccccc2)cs1`, the “fold induction over control” value was 14.6 (inactive).

Turning to `COc1ccc(-c2csc(-c3ccc(C(=O)O)cc3)n2)cc1`, the “fold induction over control” value is 11.9 (inactive).

For `CC1=C/C(=N\OS(=O)(=O)c2ccccc2)C(C(C)C)=CC1=O`, the “fold induction over control” value was 0.91 (inactive).

As to `CCOc1ccc2ccccc2c1CNCCN1CCOCC1`, the “fold induction over control” value is 1.11 (inactive).

`COc1ccccc1-c1noc(-c2ccccc2)n1`: the “fold induction over control” value was 8.4 (inactive).

As for `CC(=O)Nc1ccc(-c2cn3cc(C)ccc3n2)cc1`, the “fold induction over control” value is 8.51 (inactive).

For `CCOc1ccc(/C=N/n2c(SC)nnc2-c2ccccc2)cc1OCC`, the “fold induction over control” value was 1.09 (inactive).

In the case of `CC(=O)Oc1ccc(/C=N/NC(=S)Nc2ccccc2)cc1`, the “fold induction over control” value was 13.1 (inactive).

Turning to `O=C(Cc1ccccc1F)Nc1ccc(SC(F)F)cc1`, the “fold induction over control” value is 8.46 (inactive).

As for `Cc1ccc(C(=O)Nc2ccc3nc(C)sc3c2)s1`, the “fold induction over control” value was 9.29 (inactive).

For `O=C(NC(=S)Nc1cccc(-c2ccc(CO)o2)c1)c1cccs1`, the “fold induction over control” value was 1.54 (inactive).

Turning to `Cc1nc(NC(=O)c2cccs2)ccc1Br`, the “fold induction over control” value is 10.9 (inactive).

In the case of `COC(=O)c1ccc2nc(NC(=O)C(C)C)sc2c1`, the “fold induction over control” value is 14.7 (inactive).

Consider `CC1Cc2ccccc2N1C(=O)/C=C/c1cccc(F)c1` (stereo unspecified), for which the “fold induction over control” value was 10.3 (inactive).

`CN(C)CCCN(C(=O)/C=C/c1cccs1)c1nc2c(F)cccc2s1`: the “fold induction over control” value is 19.1 [at 15 µM] (inactive).

As for `CN1C(=O)/C(=C/C=C2\SCCN2C)N(C)C1=S`, the “fold induction over control” value was 8.39 (inactive).

With `O=C(/C=C/Sc1ccccc1)c1ccccc1`, the “fold induction over control” value is 9.32 (inactive).

Turning to `C=C(C(=O)c1ccccc1)C(C)C(=C)C(=O)c1ccccc1`, the “fold induction over control” value was 7.83 [at 15 µM] (inactive).

With `Cc1cccc(/C(N)=N/OC(=O)c2ccco2)c1`, the “fold induction over control” value is 12 (inactive).

On to `O=C(N/N=C\c1ccc(Oc2ccccc2)cc1)c1csnn1`, for which the “fold induction over control” value is 8.95 (inactive).

For the compound `O=C(/C(C=Nc1ccc(Br)cc1)=C(/O)c1ccco1)C(F)(F)F`, the “fold induction over control” value is 13.4 (inactive).

With `O=C1/C(=C/c2cccs2)CCC1C1CCCC1` (stereo unspecified), the “fold induction over control” value is 9.35 (inactive).

On to `CC1=CC(c2ccccc2)=Nc2ccc(C)cc2N1`, for which the “fold induction over control” value is 5.67 (inactive).

With `O=C(c1ccccc1)c1nnc(-c2ccccc2F)o1`, the “fold induction over control” value is 12.5 (inactive).

With `COc1ccc(C2=NN(C(C#N)c3ccc(OC)cc3)C(c3ccccc3)C2)cc1` (stereo unspecified), the “fold induction over control” value was 1.84 (inactive).

Consider `CN1CCN(Cc2nc3ccccc3c(=O)n2Cc2nc(-c3ccc4ccccc4c3)cs2)CC1`, for which the “fold induction over control” value is 2.07 (inactive).

As to `CCOc1ccc(-c2nc3ccccc3c(=O)o2)cc1`, the “fold induction over control” value was 11.2 (inactive).

Consider `CCSc1ncc(/C=N/Nc2ccc(Cl)cc2)n1C`, for which the “fold induction over control” value was 9.97 (inactive).

`CCOC(=O)c1[nH]c2c(c1C)C(=O)CC(c1ccco1)C2` (stereo unspecified): the “fold induction over control” value is 2.32 (inactive).

`O=C(O)CCCNC(=O)Nc1ccccc1`: the “fold induction over control” value was 1.06 (inactive).

Regarding `CCCC(O)(CCC)C(=O)NN(C(=O)CCl)c1ccccc1`, the “fold induction over control” value was 1.74 (inactive).

In the case of `CC(C)c1cc(C(=O)Nc2cc(Cl)ccc2O)no1`, the “fold induction over control” value is 8.04 (inactive).

`O=c1[nH][nH]cc1C=Nc1ccccc1O`: the “fold induction over control” value is 3.08 (inactive).

For the compound `O=c1oc2cc(Cl)ccc2n1CSc1nc2ccccc2s1`, the “fold induction over control” value was 11.7 (inactive).

Take `CN1CCN(Cc2cc(Cl)c3cccnc3c2OC(=O)c2cccs2)CC1`: the “fold induction over control” value is 11.5 [at 15 µM] (inactive).

As to `COC(=O)CSc1nc2ccc(C)cc2cc1C#N`, the “fold induction over control” value is 13.8 [at 7.5 µM] (inactive).

Turning to `COCCNC(=O)c1cc(-c2cccs2)on1`, the “fold induction over control” value is 11 (inactive).

For `CCOC(=O)CC(=O)CSc1nc2ccc(C)cc2cc1C#N`, the “fold induction over control” value was 5.09 (inactive).

In the case of `O=c1[nH]c(=O)n([C@H]2C[C@H](O)[C@@H](CO)O2)cc1C(F)(F)F`, the “fold induction over control” value was 1.13 (inactive).

For the compound `COc1cc(C(Nc2ccccn2)c2ccc3ccc(C)nc3c2O)cc(OC)c1O` (stereo unspecified), the “fold induction over control” value is 0.2 (inactive).

In the case of `Cc1c(NC(=O)CSc2cccc3cccnc23)c(=O)n(-c2ccccc2)n1C`, the “fold induction over control” value was 5.68 [at 15 µM] (inactive).

On to `Cc1ccc(COn2c(-c3ccc(Cl)cc3)nc3ccc([N+](=O)[O-])cc32)cc1`, for which the “fold induction over control” value is 8.36 (inactive).

`CCOC(=O)C(C)On1c(-c2ccc(Cl)cc2)nc2ccc([N+](=O)[O-])cc21` (stereo unspecified): the “fold induction over control” value was 1.48 (inactive).

Regarding `CCN1CCCc2cc(CN(CCN3CCOCC3)C(=S)Nc3cccc(Cl)c3)ccc21`, the “fold induction over control” value was 0.89 (inactive).

Regarding `CCc1nc(Sc2nnnn2-c2ccccc2)c2c3c(sc2n1)CCCC3`, the “fold induction over control” value is 6.97 [at 15 µM] (inactive).

Take `CCC/C=N/Nc1nc2ccccc2s1`: the “fold induction over control” value was 8.91 (inactive).

For `COc1ccc(C(=O)c2oc3ccc(OC)cc3c2N)cc1`, the “fold induction over control” value was 9.59 (inactive).

As for `CCCNC(=O)c1cc(-c2ccc(OC)cc2)on1`, the “fold induction over control” value was 13 (inactive).

`O=c1cc(-c2ccc3c(c2)OCCO3)oc2ccc(Cl)cc12`: the fold induction over control is 10.2 [at 3.75 µM].

In the case of `N/C(=N\OC(=O)COc1ccc(Cl)cc1Cl)c1ccncc1`, the “fold induction over control” value was 7.15 (inactive).

In the case of `COc1cccc(-c2nc3ccccc3s2)c1O`, the “fold induction over control” value was 12.9 [at 15 µM] (inactive).

For the compound `Brc1ccc(-c2nc3ccccc3s2)s1`, the “fold induction over control” value was 12.4 (inactive).

For `Cc1ccc2[nH]c(-c3ccccc3)cc(=O)c2c1`, the “fold induction over control” value was 12.2 (inactive).

As to `Cc1ccc(-c2cc(=O)c3cc(C)ccc3[nH]2)cc1`, the “fold induction over control” value is 11 [at 15 µM] (inactive).

Take `Clc1ccc2nc3c4ccccc4cnn3c2c1`: the “fold induction over control” value was 11.6 [at 15 µM] (inactive).

As for `C/C(N)=C(/C#N)C(=O)CSc1nnc(-c2ccccc2Br)o1`, the “fold induction over control” value was 11.6 [at 7.5 µM] (inactive).

`CCOC(=O)/C(=C\c1ccc(OC(F)F)cc1)C1=Nn2c(nnc2-c2ccc(Cl)cc2)SC1`: the “fold induction over control” value is 5.95 [at 7.5 µM] (inactive).

`CC(OC(=O)CCc1nc2ccccc2c(=O)[nH]1)C(=O)c1ccc(C(C)(C)C)cc1` (stereo unspecified): the “fold induction over control” value was 2.93 (inactive).

As to `CCCOC(=O)c1ccc(NC(=O)CC(C)(C)C)cc1`, the “fold induction over control” value was 8.07 (inactive).
